Source: PubChem BioAssay (EPA / NIEHS)
The source made the active and inactive calls. How the source made its calls: active means hit-call score of the fitted dose curve at least 0.9, where 1 is the maximum; inactive means score below 0.9.

Legend:
[1] = APR_HepG2_CellCycleArrest_1hr: Apredica 1-hour HepG2 Assay for Cell Cycle Arrest (AID 2282666); settings: high-content imaging, actives raise or lower the signal
In short: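 HepG2 cells exposed for 1 h to 0.39–200 uM compound (0.5% DMSO). Fixed, Hoechst-stained nuclei imaged by ArrayScan; DNA content quantified by Cell Cycle analysis; bidirectional fit against DMSO.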

[2] = APR_HepG2_CellLoss_1hr: Apredica 1-hour HepG2 Assay for Cell Loss (AID 2282668); settings: high-content imaging;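 further: curves fitted both ways against DMSO so gain or loss of cells counts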
In short: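 HepG2 cells were treated for 1 h with compound at 0.39–200 uM, in duplicate, in 0.5% DMSO. After formaldehyde fixation, Hoechst 33342-stained nuclei were imaged on an ArrayScan to count cells. Data were fitted bidirectionally versus DMSO.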

[3] = APR_HepG2_MicrotubuleCSK_1hr: Apredica 1-hour HepG2 Assay for Microtubule CSK Stabilty (AID 2282669); settings: HepG2 microtubule cytoskeleton imaging, actives raise or lower the signal
In short: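 HepG2 cells exposed 1 h to 0.39–200 uM compound (0.5% DMSO, duplicates), then formaldehyde-fixed, permeabilized and immunostained for alpha-tubulin with Hoechst nuclei. Imaged by ArrayScan high-content analysis; bidirectional fit versus DMSO.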

[4] = APR_HepG2_NuclearSize_1hr: Apredica 1-hour HepG2 Assay for Nuclear Size (AID 2282670); settings: high-content imaging, actives raise or lower the signal
In short: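 HepG2 cells dosed 1 hr with 0.39–200 uM compound (0.5% DMSO), formaldehyde-fixed, Hoechst 33342-stained and imaged at 20x; nuclear diameter from nuclear stain, fitted bidirectionally against DMSO.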

[5] = APR_HepG2_p53Act_1hr: Apredica 1-hour HepG2 Assay for p53 Activation (AID 2282671); settings: high-content imaging, actives raise or lower the signal
In short: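 HepG2 cells treated 1 h with compound at 0.39–200 uM (10 concentrations, duplicate) in 0.5% DMSO. Formaldehyde-fixed, permeabilised cells immunostained for p53 with Hoechst 33342; high-content imaging, bidirectional fit versus DMSO.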

[6] = APR_HepG2_MitoticArrest_1hr: Apredica 1-hour HepG2 Assay for Mitotic Arrest (AID 2282672); settings: high-content imaging, actives raise or lower the signal
In short: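 HepG2 cells exposed 1 hr to compounds at 0.39–200 uM (0.5% v/v DMSO final), then fixed in 3.7% formaldehyde and immunostained for phospho-histone H3 with Hoechst 33342. Mitotic arrest scored by automated fluorescence imaging, fitted bidirectionally versus DMSO.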

[7] = APR_HepG2_P-H2AX_1hr: Apredica 1-hour HepG2 Assay for H2AX Phosphorylation (AID 2282673); settings: high-content imaging, actives raise or lower the signal
In short: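 HepG2 dosed 1 hr at 0.39-200 uM (0.5% DMSO final), duplicate. Fixed in 3.7% formaldehyde, Triton permeabilized, immunostained for phospho-histone H2A.x (1:200) with Hoechst 33342; ArrayScan 20x imaging, bidirectional fit vs DMSO.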

[8] = APR_HepG2_MitoMass_1hr: Apredica 1-hour HepG2 Assay for Mitochondrial Mass (AID 2282674); settings: high-content imaging, actives raise or lower the signal
In short: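 HepG2 cells dosed 1 hr with 0.39-200 uM compound (0.5% DMSO), duplicate wells. Mitochondria stained with 250 nM MitoTracker Red CMXRos for 30 min before formaldehyde fixation, imaged at 20x by ArrayScan; bidirectional fit versus DMSO.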

[9] = APR_HepG2_MitoMembPot_1hr: Apredica 1-hour HepG2 Assay for Mitochondrial Membrane Potential (AID 2282675); settings: imaging, actives raise or lower the signal
In short: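 HepG2 cells dosed 1 hour with 0.39–200 uM compound in duplicate, 0.5% DMSO final. MitoTracker Red CMXRos (250 nM, 30 min) loaded before formaldehyde fixation; fluorescence quantified by high-content imaging, bidirectional fitting versus DMSO.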

[10] = APR_HepG2_CellCycleArrest_24hr: Apredica 24-hour HepG2 Assay for Cell Cycle Arrest (AID 2282905); settings: imaging, actives raise or lower the signal;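 further: cell cycle arrest scored as ratio of 2N to 4N nuclear DNA content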
In short: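 Cell cycle arrest is scored from nuclear DNA content measured by high-content imaging of Hoechst 33342-stained HepG2 cells following 24-hour treatment at ten concentrations up to 200 uM, with DMSO as baseline.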

[11] = APR_HepG2_StressKinase_1hr: Apredica 1-hour HepG2 Assay for Stress Kinase (AID 2282906); settings: HepG2 stress kinase (phospho-c-Jun) imaging, actives raise or lower the signal
In short: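 HepG2 cells dosed 0.39-200 uM (0.5% DMSO) for 1 h, then formaldehyde-fixed. Stress kinase read by phospho-c-Jun immunofluorescence using high-content imaging; bidirectional fit vs DMSO.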

[12] = APR_HepG2_NuclearSize_24hr: Apredica 24-hour HepG2 Assay for Nuclear Size (AID 2282907); settings: high-content imaging, actives raise or lower the signal
In short: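 Compounds in DMSO (final 0.5%) were added to human HepG2 hepatoma cells at ten concentrations up to 200 uM for 24 hr. Fixed nuclei were stained with Hoechst 33342, and nuclear diameter was quantified from automated images.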

[13] = APR_HepG2_CellLoss_24hr: Apredica 24-hour HepG2 Assay for Cell Loss (AID 2282908); settings: high-content imaging;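 on AC50: fit in both directions so a hit may be cell loss or gain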
In short: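 Cell number is quantified by fluorescence imaging of Hoechst 33342-stained nuclei following dosing at 0.39–200 uM in 0.5% DMSO. Curves are fitted in both directions from the DMSO baseline.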

[14] = APR_HepG2_MitoticArrest_24hr: Apredica 24-hour HepG2 Assay for Mitotic Arrest (AID 2282910); settings: high-content imaging, actives raise or lower the signal
In short: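 Compounds are dosed onto HepG2 cells across ten concentrations up to 200 uM for 24 hr. Cells are then fixed in 3.7% formaldehyde, permeabilised, and labelled for phospho-histone H3 and nuclei; images are scored by cell cycle analysis and fitted bidirectionally relative to DMSO.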

[15] = APR_HepG2_MitoMembPot_24hr: Apredica 24-hour HepG2 Assay for Mitochondrial Membrane Potential (AID 2282911); settings: imaging, actives raise or lower the signal
In short: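 HepG2, 24 hr dosing, 10 concentrations 0.39–200 uM, 0.5% DMSO final. Live-cell MitoTracker Red CMXRos 250 nM 30 min, then 3.7% formaldehyde fix. HCS fluorescence imaging, 20x; bidirectional fit vs DMSO baseline.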

[16] = APR_HepG2_MitoMass_24hr: Apredica 24-hour HepG2 Assay for Mitochondrial Mass (AID 2282912); settings: high-content imaging, actives raise or lower the signal
In short: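 The liver line HepG2 was dosed in duplicate across a 0.39–200 uM series, with final DMSO held at 0.5% v/v, and harvested at 24 hr. High-content imaging measured mitochondrial dye staining.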

[17] = APR_HepG2_p53Act_24hr: Apredica 24-hour HepG2 Assay for p53 Activation (AID 2282913); settings: high-content imaging, actives raise or lower the signal;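 further: p53 protein immunofluorescence averaged per cell in HepG2 with Hoechst nuclei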
In short: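 Read-out: Cy5 immunofluorescence for p53 in fixed, permeabilized HepG2, imaged by HCS with Hoechst-defined nuclei. Dosing was 24 hr at 0.39–200 uM in 0.5% DMSO. Curves were fitted bidirectionally relative to DMSO.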

[18] = APR_HepG2_CellCycleArrest_72hr: Apredica 72-hour HepG2 Assay for Cell Cycle Arrest (AID 2282914); settings: high-content imaging, actives raise or lower the signal
In short: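 HepG2, 72 hr exposure, 10-point 0.39–200 uM, duplicate, 0.5% DMSO final. Fix 3.7% formaldehyde 30 min RT, Triton X-100 0.5%, Hoechst 33342 2 ug/mL. ArrayScan 20x, six fields/well; DNA content per nucleus; bidirectional fit vs DMSO.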

[19] = APR_HepG2_CellLoss_72hr: Apredica 72-hour HepG2 Assay for Cell Loss (AID 2282915); settings: high-content imaging
In short: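 Cell number comes from Hoechst 33342-labelled nuclei, imaged at 20x after 3.7% formaldehyde fixation. Dosing was 0.39–200 uM, ten concentrations in duplicate, 0.5% DMSO final, for 72 h. Bidirectional fit relative to DMSO baseline.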

[20] = APR_HepG2_MicrotubuleCSK_24hr: Apredica 24-hour HepG2 Assay for Microtubule CSK Stabilty (AID 2282909); settings: HepG2 microtubule cytoskeleton imaging, actives raise or lower the signal
In short: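 Steps: dose HepG2 for 24 h (0.39–200 uM, 0.5% DMSO); fix 30 min in 3.7% formaldehyde at room temperature; permeabilize; stain alpha-tubulin 60 min; image microtubule cytoskeleton at 20x. Signal change fitted in both directions relative to DMSO.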

Measured: AC50

CCc1cccc(C)c1N(C(=O)CCl)C(C)COC (stereo not drawn)
active: [19] 106 µM
inactive: [1] | [2] | [3] | [4] | [5] | [6] | [7] | [8] | [9] | [10] | [11] | [12] | [13] | [14] | [15] | [16] | [17] | [18]

CC1(C(=O)Nc2ccc(O)c(Cl)c2Cl)CCCCC1
active: [19] 71.2 µM
inactive: [1] | [2] | [3] | [4] | [5] | [6] | [7] | [8] | [9] | [12] | [13] | [14] | [15] | [17] | [18]

COc1cc(OC)nc(Sc2cccc(Cl)c2C(=O)O)n1
inactive: [1] | [2] | [3] | [4] | [5] | [6] | [7] | [8] | [9] | [11] | [12] | [13] | [20] | [14] | [15] | [17] | [18] | [19]

CC(Oc1cccc(Cl)c1)C(=O)O (stereo not drawn)
inactive: [1] | [2] | [3] | [4] | [5] | [6] | [7] | [8] | [9] | [12] | [13] | [20] | [14] | [15] | [16] | [17] | [18] | [19]

CC(=NC#N)N(C)Cc1ccc(Cl)nc1
inactive: [1] | [2] | [3] | [4] | [5] | [6] | [7] | [8] | [9] | [11] | [12] | [13] | [14] | [15] | [17] | [18] | [19]

CC(C)N(C(=O)SCC(Cl)=C(Cl)Cl)C(C)C
inactive: [1] | [3] | [4] | [5] | [6] | [7] | [8] | [9] | [11] | [12] | [14] | [15] | [17] | [18]
active: [13] 113 µM | [19] 110 µM

CCCCOC(=O)c1ccccc1C(=O)O
inactive: [1] | [3] | [4] | [5] | [6] | [7] | [8] | [9] | [11] | [12] | [13] | [14] | [15] | [17] | [18] | [19]

Nc1c(Cl)cc([N+](=O)[O-])cc1Cl
inactive: [1] | [3] | [4] | [6] | [7] | [8] | [9] | [10] | [11] | [12] | [13] | [14] | [15] | [18]
active: [19] 95.3 µM

CCCOc1nn(C(=O)NS(=O)(=O)c2ccccc2C(=O)OC)c(=O)n1C
inactive: [1] | [3] | [4] | [5] | [6] | [7] | [8] | [9] | [10] | [12] | [13] | [14] | [15] | [16] | [17] | [18] | [19]

CCc1cccc(CC)c1N(COC)C(=O)CCl
inactive: [1] | [3] | [4] | [6] | [7] | [8] | [9] | [12] | [15] | [18]
active: [10] 60.9 µM | [13] 92.5 µM | [20] 55.7 µM | [14] 62.4 µM | [19] 17.2 µM

CCOP(=O)(OCC)Oc1cc(C)nc(C(C)C)n1
inactive: [1] | [3] | [4] | [5] | [6] | [7] | [8] | [9] | [10] | [12] | [13] | [14] | [15] | [16] | [17] | [18] | [19]

CCNc1nc(Cl)nc(NC(C)(C)C#N)n1
inactive: [1] | [3] | [4] | [5] | [6] | [7] | [8] | [9] | [12] | [13] | [14] | [15] | [16] | [17] | [18] | [19]

CN1COCN(Cc2cnc(Cl)s2)C1=N[N+](=O)[O-]
inactive: [1] | [3] | [4] | [5] | [6] | [7] | [8] | [9] | [10] | [12] | [13] | [14] | [15] | [17] | [18] | [19]

O=C(O)c1cc(Oc2ccc(C(F)(F)F)cc2Cl)ccc1[N+](=O)[O-]
inactive: [1] | [3] | [4] | [6] | [7] | [8] | [9] | [12] | [13] | [14] | [15] | [16] | [18] | [19]

COc1cccc(C(=O)NN(C(=O)c2cc(C)cc(C)c2)C(C)(C)C)c1C
inactive: [1] | [3] | [4] | [5] | [6] | [7] | [8] | [9] | [11] | [12] | [13] | [20] | [14] | [15] | [16] | [17] | [18] | [19]
